These results are taken from PubChem BioAssay (NCI).

Common to all, as to test: NCI-60 one-dose screen, 48 h (100 = growth as untreated, 0 = no growth, -100 = all killed)
The test system of one test is HCT-15 colon. Conditions: 10 µM unless noted.
In the next test the test system is HT29 colon. Conditions: 10 µM unless noted.
The test system of another test is SNB-75 CNS. Conditions: 10 µM unless noted.
In a further test the test system is SNB-19 CNS. The following applies: 10 µM unless noted.
Another test deals with U251 CNS. Conditions: 10 µM unless noted.
In another test the test system is PC-3 prostate. Conditions: 10 µM unless noted.
The next test deals with SK-MEL-5 melanoma. Conditions: 10 µM unless noted.
A further test has as its system UACC-62 melanoma. Conditions: 10 µM unless noted.
For another test, the system named is LOX IMVI melanoma. The following applies: 10 µM.
A further test deals with SK-MEL-28 melanoma. Conditions: 10 µM unless noted.

About 83,000 compounds went through this panel and 20% of them were active in at least one assay; those are over-represented in the sample as a whole.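 Testing used 96-well plates and a 48-hour single-concentration exposure. Example: -40 means 40% of the starting cells died.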 A number with no mark means an inactive call. The source made the active and inactive calls. How the source made its calls: active means growth percent below 10; inactive means the rest.

As for `O=C(/C=C/C(Cl)(Cl)Cl)Nc1ccc(Cl)cc1`, the growth in the test on HCT-15 colon was 88.3%; in the test with HT29 colon it was 94.7%; in the test on SNB-75 CNS it was 110%; in the test with SNB-19 CNS it was 103%; in the test with U251 CNS it was 100%; in the test with PC-3 prostate, 104%. Also, the values for the growth in the test with SK-MEL-5 melanoma, with UACC-62 melanoma and in the test with LOX IMVI melanoma were 90.8%, 98.5% and -69.8% (active), respectively.
In the case of `Clc1ccc(Cc2nc3ccccc3s2)cc1`, the growth is 88% in the test on HCT-15 colon; 118% with HT29 colon; 83.9% in the test with SNB-75 CNS; 121% with SNB-19 CNS; 79.4% with U251 CNS; 63% in the test with PC-3 prostate. Moreover, the growth in the test with SK-MEL-5 melanoma is 96.9%; with UACC-62 melanoma, 87.7%; in the test with LOX IMVI melanoma, 74.3%; with SK-MEL-28 melanoma, 112%.
Turning to `Clc1ccc(-n2ncc3c(NCCCN4CCOCC4)ncnc32)cc1`, the growth in the test on HCT-15 colon is 96.6%; in the test on HT29 colon, 105%; in the test on SNB-75 CNS it was 89.6%; with SNB-19 CNS, 102%; with U251 CNS, 93.1%; in the test on PC-3 prostate, 87.5%. The growth is 83.5% in the test on SK-MEL-5 melanoma, 110% in the test on UACC-62 melanoma, 88.8% in the test on LOX IMVI melanoma and 94.6% with SK-MEL-28 melanoma.
On to `COc1cc(NCc2ccc3nc(N)nc(N)c3c2C)cc(OC)c1OC` (tested in a mixture with another compound), for which the growth in the test with HCT-15 colon is 26.1%; with HT29 colon it was 20%; in the test on SNB-75 CNS, 33.1%; with SNB-19 CNS, 31.8%; in the test on U251 CNS it was 31.2%; in the test with PC-3 prostate, 23.4%. The growth is 21.1% in the test with SK-MEL-5 melanoma, 30.5% in the test on UACC-62 melanoma and 16.3% in the test on LOX IMVI melanoma.
Consider `CC(=O)N1CC(=O)NC1=S`, for which the growth in the test on HCT-15 colon is 99.9%; in the test with HT29 colon, 106%; in the test with SNB-75 CNS, 89.2%; in the test with SNB-19 CNS, 101%; in the test with U251 CNS it was 94.8%; in the test with PC-3 prostate, 97.9%. Besides, the growth in the test on SK-MEL-5 melanoma is 103%; in the test on UACC-62 melanoma, 96.1%; with LOX IMVI melanoma it was 98.5%; in the test with SK-MEL-28 melanoma, 108%.
As to `O=C(O)c1cccc2cccc(-c3c4ccc(=O)c(O)c-4oc4c(O)c(O)ccc34)c12`, the growth in the test on HCT-15 colon is 105%; with HT29 colon, 103%; with SNB-75 CNS, 89.6%; in the test with SNB-19 CNS, 98.1%; in the test with U251 CNS, 99.5%; in the test on PC-3 prostate it was 92.3%. Also, the growth in the test on SK-MEL-5 melanoma is 94.6%; in the test on UACC-62 melanoma, 90.6%; in the test on LOX IMVI melanoma it was 90%; in the test on SK-MEL-28 melanoma, 97.6%.
Regarding `OC(c1cc2ccc(C(F)(F)F)cc2c2cc(C(F)(F)F)ccc12)C1CCCCN1` (configuration not stated), the growth was -90.4% (active) with HCT-15 colon; -100% (active) with HT29 colon; -94.4% (active) in the test on SNB-75 CNS; -80.6% (active) with SNB-19 CNS; -100% (active) with U251 CNS; -95.2% (active) in the test with PC-3 prostate. In addition, the growth was -95.4% (active) in the test with SK-MEL-5 melanoma, -96.5% (active) in the test on UACC-62 melanoma, -100% (active) with LOX IMVI melanoma and -99.3% (active) in the test with SK-MEL-28 melanoma.
With `CCN(CC)CC(O)CNc1ccc(NCC2CO2)c2c1C(=O)c1ccccc1C2=O` (configuration not stated), the growth in the test on HCT-15 colon was -38.1% (active); in the test with HT29 colon, -42.9% (active); with SNB-75 CNS it was -66% (active); in the test with SNB-19 CNS it was 3.77% (active); in the test on U251 CNS it was -51.8% (active); in the test with PC-3 prostate it was -28.4% (active). Moreover, the figures for the growth in the test on SK-MEL-5 melanoma, in the test with UACC-62 melanoma and with LOX IMVI melanoma were -89.8% (active), -73.5% (active) and -54.1% (active), respectively.
On to `CCSc1nc2ccccc2o1`, for which the growth in the test with HCT-15 colon is 102%; with HT29 colon it was 113%; with SNB-75 CNS, 88.2%; in the test on SNB-19 CNS, 99.9%; with U251 CNS, 101%; with PC-3 prostate, 92.3%. Moreover, the growth in the test on SK-MEL-5 melanoma is 108%; in the test with UACC-62 melanoma, 102%; in the test on LOX IMVI melanoma, 103%; in the test with SK-MEL-28 melanoma it was 113%.
Consider `CC(=O)Nc1ccc(C(=O)CCl)cc1`, for which the growth with HCT-15 colon is 6.54% (active); in the test with HT29 colon, 8.26% (active); with SNB-75 CNS it was 84.3%; with SNB-19 CNS, 82.5%; in the test on U251 CNS, 86.3%; in the test with PC-3 prostate, 92.9%. Besides, the growth in the test with SK-MEL-5 melanoma is 107%; with UACC-62 melanoma, 81.3%; in the test with LOX IMVI melanoma, -53.6% (active); in the test on SK-MEL-28 melanoma it was 69.6%.
For the compound `Oc1ccccc1N=Cc1ccccc1`, the growth in the test with HCT-15 colon was 58.5%; with HT29 colon it was 102%; with SNB-75 CNS, 132%; with SNB-19 CNS, 93.7%; in the test on U251 CNS, 89.9%; in the test on PC-3 prostate, 36.5%. The growth was 65.2% with SK-MEL-5 melanoma, 98.8% in the test with UACC-62 melanoma, 54.7% in the test with LOX IMVI melanoma and 119% in the test on SK-MEL-28 melanoma.
`Oc1cc(Cl)ccc1Cc1ccc(Cl)cc1O`: the growth was 52% with HCT-15 colon; 102% in the test on HT29 colon; 76.8% in the test on SNB-75 CNS; 66.1% with SNB-19 CNS; 52.7% in the test on U251 CNS; 43.5% with PC-3 prostate. The growth in the test on SK-MEL-5 melanoma was 11.7%; in the test with UACC-62 melanoma it was 32.2%; with LOX IMVI melanoma, 50.6%; with SK-MEL-28 melanoma, 89.3%.
Regarding `CCCCN(CCCC)CCCCCCCCCCO`, the growth in the test with HCT-15 colon is 94.3%; in the test with HT29 colon, 89.2%; in the test with SNB-75 CNS, 101%; with SNB-19 CNS it was 110%; in the test on U251 CNS, 102%; in the test on PC-3 prostate, 115%. Also, the growth in the test on SK-MEL-5 melanoma was 103%; in the test on UACC-62 melanoma, 114%; in the test with LOX IMVI melanoma, 95.2%; in the test on SK-MEL-28 melanoma it was 112%.
As to `O=C1C=CC(=O)N1c1cccc2c1CCCC2`, the growth is 98.4% in the test on HCT-15 colon; 102% in the test on HT29 colon; 85.9% in the test with SNB-75 CNS; 92.6% with SNB-19 CNS; 98.2% in the test with U251 CNS; 98.9% in the test on PC-3 prostate. Moreover, the growth with SK-MEL-5 melanoma was 102%; with UACC-62 melanoma, 99.3%; in the test with LOX IMVI melanoma, 107%; in the test on SK-MEL-28 melanoma it was 99.1%.
Take `O=C(/C(Cl)=N/O)c1ccc(-c2ccccc2)cc1`: the growth was 94.5% in the test with HCT-15 colon; 80.1% with HT29 colon; 113% with SNB-75 CNS; 105% in the test on SNB-19 CNS; 96.1% in the test with U251 CNS; 98.6% in the test on PC-3 prostate. Also, the growth in the test on SK-MEL-5 melanoma is 98.7%; with UACC-62 melanoma it was 97.9%; with LOX IMVI melanoma, -41.5% (active); in the test with SK-MEL-28 melanoma it was 110%.
